Experimental data taken from PubChem BioAssay (NCI).
About 83,000 compounds went through this panel and 20% of them were active in at least one assay; those are over-represented in the sample as a whole.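 For each line, cells grew in 96-well plates with the test compound present at a single concentration for 48 hours.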 The source made the active and inactive calls. Rule for the calls: active = growth percent below 10; inactive = the rest.

Tests used:
Assay in all cases: NCI-60 one-dose screen, 48 h (100 = growth as untreated, 0 = no growth, -100 = all killed)
Conditions in all cases: 10 µM unless noted
DU-145 prostate = test system: DU-145 prostate
K-562 leukemia = test system: K-562 leukemia
MALME-3M melanoma = test system: MALME-3M melanoma
MDA-MB-231 breast = test system: MDA-MB-231 breast
RXF 393 renal = test system: RXF 393 renal
SF-268 CNS = test system: SF-268 CNS
SF-295 CNS = test system: SF-295 CNS
SF-539 CNS = test system: SF-539 CNS
UACC-257 melanoma = test system: UACC-257 melanoma
M14 melanoma = test system: M14 melanoma
HCT-15 colon = test system: HCT-15 colon
HT29 colon = test system: HT29 colon
SNB-75 CNS = test system: SNB-75 CNS
SNB-19 CNS = test system: SNB-19 CNS
U251 CNS = test system: U251 CNS
PC-3 prostate = test system: PC-3 prostate
SK-MEL-5 melanoma = test system: SK-MEL-5 melanoma
UACC-62 melanoma = test system: UACC-62 melanoma
LOX IMVI melanoma = test system: LOX IMVI melanoma
SK-MEL-28 melanoma = test system: SK-MEL-28 melanoma

Measured: growth

C=C(C)[C@@H]1CC[C@]2(COC(=O)c3ccccc3C(=O)O)CC[C@]3(C)[C@H](CC[C@@H]4[C@@]5(C)CC[C@H](OC(=O)c6ccccc6C(=O)O)C(C)(C)[C@@H]5CC[C@]43C)[C@@H]12
inactive: DU-145 prostate 29.7% [100 µM] | K-562 leukemia 44.7% [100 µM] | MALME-3M melanoma 30.7% [100 µM] | SF-268 CNS 18% [100 µM] | SF-295 CNS 10.2% [100 µM] | SF-539 CNS 10.6% [100 µM] | UACC-257 melanoma 92.9% [100 µM] | M14 melanoma 29.6% [100 µM] | HCT-15 colon 18.1% [100 µM] | HT29 colon 64.3% [100 µM] | PC-3 prostate 16.2% [100 µM] | SK-MEL-5 melanoma 11.9% [100 µM] | LOX IMVI melanoma 11.2% [100 µM] | SK-MEL-28 melanoma 31.3% [100 µM]
active: MDA-MB-231 breast -26.2% [100 µM] | RXF 393 renal -21.9% [100 µM] | SNB-75 CNS -20.7% [100 µM] | SNB-19 CNS 4.01% [100 µM] | U251 CNS 4.32% [100 µM] | UACC-62 melanoma -18.7% [100 µM]

Cc1ccc2c(c1)C(C)Cc1c(Cl)ncnc1N2C (stereo not given)
active: MDA-MB-231 breast -31.9% | RXF 393 renal 4.04% | HCT-15 colon 8.93% | HT29 colon -8.76% | SK-MEL-5 melanoma -86.7% | UACC-62 melanoma 7.38% | LOX IMVI melanoma -58.1%
inactive: DU-145 prostate 79.8% | K-562 leukemia 30.9% | MALME-3M melanoma 14.6% | SF-268 CNS 22.6% | SF-295 CNS 18.4% | SF-539 CNS 29% | UACC-257 melanoma 20.1% | M14 melanoma 15.1% | SNB-75 CNS 50.3% | SNB-19 CNS 30.4% | U251 CNS 17.9% | PC-3 prostate 14.1% | SK-MEL-28 melanoma 27.1%

O=C(CCCCCCSc1nc(-c2ccc(Cl)cc2)cc(-c2ccc(Cl)cc2)n1)NO
active: RXF 393 renal 2.65% | SK-MEL-5 melanoma 5.66% | LOX IMVI melanoma 2.18%
inactive: DU-145 prostate 22.4% | K-562 leukemia 24.4% | MALME-3M melanoma 15% | MDA-MB-231 breast 61.1% | SF-268 CNS 30.4% | SF-295 CNS 52.6% | SF-539 CNS 28.4% | UACC-257 melanoma 31.5% | M14 melanoma 31.7% | HCT-15 colon 23.6% | HT29 colon 20.4% | SNB-75 CNS 57.7% | SNB-19 CNS 37.3% | U251 CNS 16.6% | PC-3 prostate 42.8% | UACC-62 melanoma 16.1% | SK-MEL-28 melanoma 57.8%

O=C1NC(=O)C(Cc2ccc(OCc3ccc(-c4cc(F)c(F)c(F)c4)cc3)cc2)S1 (stereo not given)
inactive: DU-145 prostate 95.1% | K-562 leukemia 65% | MALME-3M melanoma 93% | MDA-MB-231 breast 76.7% | RXF 393 renal 102% | SF-268 CNS 78.5% | SF-295 CNS 85.7% | SF-539 CNS 85% | UACC-257 melanoma 90.7% | M14 melanoma 94.8% | HCT-15 colon 88.2% | HT29 colon 107% | SNB-75 CNS 83.2% | SNB-19 CNS 93.5% | U251 CNS 86.1% | PC-3 prostate 71.4% | SK-MEL-5 melanoma 76.5% | UACC-62 melanoma 56.2% | LOX IMVI melanoma 77.4% | SK-MEL-28 melanoma 102%

CCCCC1COc2cccc3c2N1C=C/C3=C\C(=O)n1ccc2ccccc21 (stereo not given)
inactive: DU-145 prostate 99.1% | K-562 leukemia 19.2% | MALME-3M melanoma 69.3% | MDA-MB-231 breast 85.1% | RXF 393 renal 87% | SF-268 CNS 94.5% | SF-295 CNS 80.7% | SF-539 CNS 97.2% | UACC-257 melanoma 85.6% | M14 melanoma 56% | HCT-15 colon 47.6% | HT29 colon 43.9% | SNB-75 CNS 14.5% | SNB-19 CNS 84.9% | U251 CNS 76.5% | PC-3 prostate 65.9% | SK-MEL-5 melanoma 78.5% | UACC-62 melanoma 56.3% | LOX IMVI melanoma 76% | SK-MEL-28 melanoma 92.5%

COc1ncc(-c2ccc3nccc(C#CCCCCC(=O)NO)c3c2)cc1NS(=O)(=O)c1ccc(F)cc1F
inactive: DU-145 prostate 12.4% | K-562 leukemia 17.3% | HCT-15 colon 24.9%
active: MALME-3M melanoma -40.5% | MDA-MB-231 breast -11.8% | RXF 393 renal -56.6% | SF-268 CNS -11.6% | SF-295 CNS -9.35% | SF-539 CNS -45.7% | UACC-257 melanoma -16.4% | M14 melanoma -48.7% | HT29 colon 7.04% | SNB-75 CNS -15.3% | SNB-19 CNS 4.98% | U251 CNS -14% | PC-3 prostate 7.68% | SK-MEL-5 melanoma -97.3% | UACC-62 melanoma -37.3% | LOX IMVI melanoma -69.4% | SK-MEL-28 melanoma -27.9%

C[n+]1cccc(NC(=O)c2ccc3ccc4ccc(C(=O)Nc5ccc[n+](C)c5)nc4c3n2)c1
active: DU-145 prostate 9.79% | SF-295 CNS 5.59% | SK-MEL-5 melanoma 1.98% | UACC-62 melanoma -54.4%
inactive: K-562 leukemia 35.8% | MALME-3M melanoma 81.4% | MDA-MB-231 breast 33.2% | RXF 393 renal 33% | SF-268 CNS 53.3% | SF-539 CNS 37.7% | UACC-257 melanoma 94.4% | M14 melanoma 53.6% | HCT-15 colon 61.2% | HT29 colon 34.2% | SNB-75 CNS 12.8% | SNB-19 CNS 14.3% | U251 CNS 13% | PC-3 prostate 55.3% | LOX IMVI melanoma 64.5% | SK-MEL-28 melanoma 31.2%

O=C1Nc2ccccc2/C1=C/C(=O)c1ccc(N2CCCC2)cc1
active: SF-539 CNS 4.58% | HT29 colon -9.76% | U251 CNS 4.98% | LOX IMVI melanoma -17%
inactive: DU-145 prostate 12.3% | K-562 leukemia 14.3% | MALME-3M melanoma 39.3% | MDA-MB-231 breast 47.2% | RXF 393 renal 20.6% | SF-268 CNS 21.9% | SF-295 CNS 68.8% | UACC-257 melanoma 78.1% | M14 melanoma 108% | HCT-15 colon 23.1% | SNB-75 CNS 23.3% | SNB-19 CNS 57.2% | PC-3 prostate 38.2% | SK-MEL-5 melanoma 65.2% | UACC-62 melanoma 34.5% | SK-MEL-28 melanoma 76.5%

COc1ccc(-c2cc(-c3ccc(Cl)cc3)nc(SCCCCCCC(=O)NO)n2)cc1
active: RXF 393 renal -0.367% | SK-MEL-5 melanoma -6.04% | LOX IMVI melanoma -17.6%
inactive: DU-145 prostate 24.6% | K-562 leukemia 20.1% | MALME-3M melanoma 11.7% | MDA-MB-231 breast 45.8% | SF-268 CNS 31.7% | SF-295 CNS 36.3% | SF-539 CNS 34.8% | UACC-257 melanoma 23% | M14 melanoma 22.3% | HCT-15 colon 15.5% | HT29 colon 10.8% | SNB-75 CNS 34.5% | SNB-19 CNS 35.9% | U251 CNS 19% | PC-3 prostate 49.2% | UACC-62 melanoma 14.9% | SK-MEL-28 melanoma 57.6%

CCCCCN(CCCCC)CCCCCCCCN1CCCc2ccccc21
active: K-562 leukemia 7.49%
inactive: DU-145 prostate 101% | MALME-3M melanoma 99.2% | MDA-MB-231 breast 90.9% | RXF 393 renal 115% | SF-268 CNS 86.9% | SF-295 CNS 80.1% | SF-539 CNS 107% | UACC-257 melanoma 95.2% | M14 melanoma 89.8% | HCT-15 colon 89.7% | HT29 colon 25.6% | SNB-75 CNS 76.6% | SNB-19 CNS 102% | U251 CNS 101% | PC-3 prostate 79.5% | SK-MEL-5 melanoma 100% | UACC-62 melanoma 101% | LOX IMVI melanoma 61.4% | SK-MEL-28 melanoma 105%

COc1ccc2c3ccnc(C(F)(F)F)c3n(CCCCN)c2c1
inactive: DU-145 prostate 71.4% | K-562 leukemia 71.1% | MALME-3M melanoma 43.7% | MDA-MB-231 breast 41.5% | RXF 393 renal 49.8% | SF-268 CNS 67.5% | SF-295 CNS 59.7% | SF-539 CNS 34.6% | UACC-257 melanoma 37.9% | M14 melanoma 23.6% | HCT-15 colon 62.9% | HT29 colon 22.6% | SNB-75 CNS 49.2% | SNB-19 CNS 68% | U251 CNS 46.4% | PC-3 prostate 22.8% | SK-MEL-5 melanoma 70.7% | UACC-62 melanoma 39.2% | LOX IMVI melanoma 32.3% | SK-MEL-28 melanoma 38.6%

Nc1nc(SCc2cccc([N+](=O)[O-])c2)c2[nH]cnc2n1
inactive: DU-145 prostate 104% | K-562 leukemia 92% | MALME-3M melanoma 107% | MDA-MB-231 breast 103% | RXF 393 renal 73.6% | SF-268 CNS 90.2% | SF-295 CNS 93.6% | SF-539 CNS 103% | UACC-257 melanoma 104% | M14 melanoma 100% | HCT-15 colon 95.1% | HT29 colon 98.4% | SNB-75 CNS 89.5% | SNB-19 CNS 91.7% | U251 CNS 95% | PC-3 prostate 92.3% | SK-MEL-5 melanoma 98% | UACC-62 melanoma 91.3% | LOX IMVI melanoma 77.9% | SK-MEL-28 melanoma 106%

O=C(CCCSc1nc(-c2ccccc2)cc(-c2ccccc2)n1)NO
active: K-562 leukemia 6.51% | MALME-3M melanoma 7.62% | RXF 393 renal -21.7% | SF-268 CNS 0.164% | SF-295 CNS 4.39% | SF-539 CNS 6.64% | UACC-257 melanoma -2.82% | M14 melanoma 5.46% | HT29 colon 2.72% | SNB-75 CNS 9.8% | U251 CNS -13.2% | SK-MEL-5 melanoma -17.3% | UACC-62 melanoma -20.9% | LOX IMVI melanoma -25.3%
inactive: DU-145 prostate 13.3% | MDA-MB-231 breast 19.8% | HCT-15 colon 20.4% | SNB-19 CNS 21.6% | PC-3 prostate 26.2% | SK-MEL-28 melanoma 26%

O=C1/C(=C/c2ccc(OCc3ccccc3)cc2)Oc2cc(OCCN3CCCCC3)ccc21
inactive: DU-145 prostate 91.9% | MALME-3M melanoma 67.8% | MDA-MB-231 breast 80.9% | RXF 393 renal 60.8% | SF-268 CNS 77.4% | SF-295 CNS 92.9% | SF-539 CNS 69.5% | UACC-257 melanoma 90% | M14 melanoma 60.8% | HCT-15 colon 14% | HT29 colon 33.2% | SNB-75 CNS 83% | SNB-19 CNS 94.3% | U251 CNS 69.8% | PC-3 prostate 74.9% | SK-MEL-5 melanoma 61.6% | UACC-62 melanoma 61% | LOX IMVI melanoma 52.3% | SK-MEL-28 melanoma 78.4%
active: K-562 leukemia 9.17%
